# HP1b chromo inh: HP1-beta chromodomain-methylated histone interaction inhibition | P83916 | AlphaScreen HP1-beta / biotin-H3K9me3 peptide binding | Potency, µM (top dose mostly 114 µM), for the others: at the top dose activity change, negative = inhibition, usual class: inhibitors | 0.56% of 390,000 active | AID 540317; also: potency is read from the fitted curve at half-maximal effect; nearly all actives have a fitted effect of over 70% in size
# Target sequence (P83916 whole entry, looked up): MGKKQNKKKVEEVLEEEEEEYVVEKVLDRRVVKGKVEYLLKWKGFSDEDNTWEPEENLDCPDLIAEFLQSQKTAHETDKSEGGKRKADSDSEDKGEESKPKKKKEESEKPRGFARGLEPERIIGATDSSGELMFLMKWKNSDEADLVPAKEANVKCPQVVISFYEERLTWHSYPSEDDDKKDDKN
#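 AlphaScreen: HP1-beta (50 nM) preformed 30 min with biotin-H3(1-18)K9me3 peptide (50 nM) in PBS pH 7.4, 0.01% Tween-20. Compound added for 30 min at RT, then streptavidin donor/nickel chelate acceptor beads (10 ug/mL) for 30 min.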
# BAZ2B block: BAZ2B (human) inhibition; Potency, µM (highest dose often 114 µM), for the others: at the top dose activity change, negative = inhibition, hits mostly inhibitors; AlphaScreen BAZ2B-H3K14Ac peptide displacement; 4.4% of 360,000 active; Q9UIF8; also: potency is read from the fitted curve at half-maximal effect; % is scaled to controls: 0 for no effect and ±100 for the full control effect; nearly all actives have a fitted effect of over 60% in size
#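 AlphaScreen displacement: compounds (up to 110uM) incubated 30 min at room temperature with a preformed 50 nM BAZ2B/50 nM biotinylated H3K14Ac peptide complex in PBS pH 7.4 with Tween-20. Donor and acceptor beads at 10 ug/mL final added, 20 min light-protected before reading.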
# PLK1 PBD block: blocks phosphopeptide binding to human PLK1 polo-box domain; Plk1 PBD binding of FITC phosphopeptide, fluorescence polarization; Potency, µM, without a hit: max response, negative = inhibition, most hits filed as inhibitors; 2.8% of 360,000 active; also: potency is read from the fitted curve at half-maximal effect; series mostly up to about 57 µM; % is scaled to controls: 0 for no effect and ±100 for the full control effect; nearly all actives have a fitted effect of over 65% in size
# G9a inh: blocks human histone lysine methyltransferase G9a; Q96KQ7; G9a H3K9 monomethylation, AlphaScreen, 2 h; Potency, µM (titrated, usually from 102 µM), inactives show at the highest dose activity, negative = inhibition, hits mostly inhibitors; 8.8% of 350,000 active; AID 504332; also: potency is read from the fitted curve at half-maximal effect; % is scaled to controls: 0 for no effect and ±100 for the full control effect; nearly all actives have a fitted effect of over 75% in size
# Target sequence (Q96KQ7 913-1193 limits assumed): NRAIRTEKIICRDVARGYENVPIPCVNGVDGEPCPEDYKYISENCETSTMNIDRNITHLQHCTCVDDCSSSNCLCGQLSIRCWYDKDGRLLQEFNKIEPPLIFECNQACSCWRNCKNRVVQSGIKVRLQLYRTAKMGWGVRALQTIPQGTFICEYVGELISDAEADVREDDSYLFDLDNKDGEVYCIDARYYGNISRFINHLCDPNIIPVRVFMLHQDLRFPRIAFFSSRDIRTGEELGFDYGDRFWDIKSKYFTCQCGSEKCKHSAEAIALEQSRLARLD
#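 G9a (20 nM) preincubated 15 min RT with compounds, then 500 nM biotinylated H3K9 peptide and 20 uM SAM added; 2 h RT reaction. Monomethyl-H3K9 product detected by AlphaScreen with anti-H3K9me1 antibody, streptavidin donor and anti-rabbit IgG acceptor beads.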
# PI5P4K alpha inh: blocks human PI5P4K alpha kinase activity; P48426; PI5P4Kalpha enzyme, ADP-Glo luminescence, 60 min; hits give low values; max response, %; 1.2% of 330,000 active; AID 652105; active = max response of -50% or lower; inconclusive = between -30% and -50%; inactive = -30% or higher; also: value at the top dose of about 77 µM; % is scaled to controls: 0 for no effect and ±100 for the full control effect
#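 Compounds were pin-transferred onto PI5P4Kalpha and substrate in HEPES pH 7.4 buffer with EGTA, CHAPS and 5% DMSO. ATP (5 microM final) started the reaction, which ran 60 minutes at room temperature before ADP-Glo detection.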
# JMJD2A Tudor inh: inhibitors of human JMJD2A Tudor domain. 4.4% of 390,000 active. AID 504339. AlphaScreen JMJD2A-Tudor / H3K4me3 peptide binding. Potency, µM (series often up to 114 µM), for the others: at the highest dose activity change, negative = inhibition, most hits filed as inhibitors. O75164; also: potency is read from the fitted curve at half-maximal effect; % is scaled to controls: 0 for no effect and ±100 for the full control effect; nearly all actives have a fitted effect of over 50% in size
# * = called active by the depositor; ? = inconclusive; · = not tested or not shown; [ ] = another dose, or the depositor's remark. In the library only some 12% were active in any assay of this set; here they are far more common. Unless noted, calls follow the shape of the dose curve; as a rule, active = well fitted curve in the direction sought with a large enough effect; inconclusive = small, poorly fitted or top-dose-only effect, or another doubt; inactive = no such curve, though single readings can be large; an effect the other way counts as inactive or inconclusive.
SMILES,HP1b chromo inh,BAZ2B block,PLK1 PBD block,G9a inh,PI5P4K alpha inh,JMJD2A Tudor inh
Cc1cccc(N=Nc2c(O)[nH]c3ccc(Br)cc23)c1,23.0%,-22.1%,-14.0%,44.7µM*,25.6,-28.1%
CN1CCCN=C1/C=C\c1cccs1,·,·,·,5.2%[21.5 µM],·,·
CN(CCCCCCCCCCN(C)C(=O)Oc1cccc([N+](C)(C)C)c1)C(=O)Oc1cccc([N+](C)(C)C)c1,21.4%,-26.8%,-2.2%,-0.5%[12.7 µM],0.5,-29.5%
Cn1c(=O)[nH]c(Nc2ccc(F)cc2)c([N+](=O)[O-])c1=O,10.6%,0.1%,1.5%,21.6%[59 µM],-60.3*,?
CC1CCCCN1C(=O)COC(=O)c1cc([N+](=O)[O-])ccc1N (stereo not drawn),3.5%,-26.3%,-1.5%,39.8µM*,3.4,-7.9%
CC(=O)NCCC(=O)Nc1cc(S(=O)(=O)N2CCCCC2)ccc1N1CCN(C)CC1,5.7%,10.1%,-11.7%,50.1µM*,-2.8,?
OC(C#CCN1CCCCCC1)(c1ccccc1)c1cccnc1 (stereo not drawn),9.5%,-30.6%,-15.8%,17.8µM*,-1.5,-10.4%
Cc1ncsc1CCOC(=O)c1cccnc1,16.5%,50.1µM*,-1.2%,?,·,?
Cc1ccc(NC(=O)c2cc(N3C(=O)C=CC3=O)ccc2Cl)cc1C,?,?,5.32µM*,1.58µM*,-76.0*,10µM*
O=C1CN(C(=O)c2ccc(S(=O)(=O)N3CCCC3)cc2)C(c2ccccc2)c2cc(Br)ccc2N1 (stereo not drawn),26.1%,-0.4%,·,-21.4%[59 µM],·,-16.7%
O=C(NCc1ccco1)c1cc(NS(=O)(=O)c2cccc([N+](=O)[O-])c2)ccc1O,-23.7%,?,-12.0%,50.1µM*,-4.2,-35.6%
COc1ccc2c(c1)CCc1c(C(=O)Nc3ccc(F)c(Cl)c3)noc1-2,26.7%,-7.7%,·,-2.2%[59 µM],·,-6.8%
CC(=O)c1ccc(N2CCN(C(=O)CCCCn3c(=O)[nH]c4ccccc4c3=O)CC2)cc1,16.4%,0.1%,·,-3.1%[59 µM],·,0.7%
CN1CC[C@]2(CCN3CCc4c(oc5ccccc45)[C@@H]3C2)N(C)C1=O,21.8%,8.0%,-4.1%,-30.5%[59 µM],0.3,-26.6%
CC1=C(C(=O)Nc2cccnc2)C(c2ccc(F)cc2)n2nc(-c3cccc(C)c3)nc2N1 (stereo not drawn),18.7%,0.3%,·,4.3%[59 µM],·,-17.6%
Cc1ccc(OCc2nc(-c3ccc(C(=O)N4CCN(c5cccc(C(F)(F)F)c5)CC4)cc3)oc2C)cc1,-1.6%,-21.5%,·,-6.0%[59 µM],·,-25.8%
Cn1c(SCC(=O)NNC(=O)Cc2ccccc2)nc2ccccc2c1=O,-11.2%,-7.4%,3.36µM*,15.8%,?,22.4µM*
CCOc1ccc(OCCC(=O)OCC(=O)Nc2cc(OCC)c(N3CCOCC3)cc2OCC)cc1,?,?,-1.7%,35.5µM*,-5.4,?
Cn1cc(S(=O)(=O)N2CCCCCC2)cc1C(=O)Nc1ccc(Cl)c(C(F)(F)F)c1,30.9%[57 µM],?,·,3.4%[59 µM],·,4.5%
Cc1ccc(O)c(Nc2nc(-c3ccccc3)nc3ccccc23)c1,22.1%,-0.9%,-6.3%,8.1%[0.501 µM],3.9,-18.4%
N#Cc1c(-c2ccccc2)nc(-c2ccncc2)[nH]c1=O,27.9%,-1.6%,3.5%,-1.7%,-26.3,-9.0%
O=C(Cn1c(=O)cnc2ccccc21)N1CCN(S(=O)(=O)c2cccc([N+](=O)[O-])c2)CC1,17.6%,10.1%,-0.4%,16.3%[0.501 µM],-5.6,-4.8%
CC(C)C(O)(C#CCN1CCCCC1)c1ccccc1 (stereo not drawn),16.5%,2.4%,0.1%,5.7%[12.7 µM],·,-7.9%
CC1CCCN(C(=O)C2CCN(CC(C)c3ccccc3)CC2)C1 (stereo not drawn),?,-28.4%,-1.7%,?,1.0,3.55µM*
CCOc1cccc2c1Oc1nc(-c3ccccc3)nc(SCC(=O)Nc3ccc(F)cc3)c1C2,24.5%,-5.1%,·,?,·,-9.6%
SMILES,HP1b chromo inh,BAZ2B block,PLK1 PBD block,G9a inh,PI5P4K alpha inh,JMJD2A Tudor inh
CN(C(=O)c1ccc(S(=O)(=O)N2CCCCC2)cc1)C1CCS(=O)(=O)C1 (stereo not drawn),27.1%,-5.8%,2.5%,5.9%,-5.3,1.4%
CNc1ccc2ncc(-c3ccccc3NC(C)=O)n2n1,·,·,-5.9%,·,1.5,·
CCCCN(C(=O)CSCC(=O)Nc1ccc(C)cc1)c1c(N)n(Cc2ccccc2)c(=O)[nH]c1=O,14.3%,0.5%,-8.0%,-0.8%[12.7 µM],3.5,-7.6%
Cc1cccc(C)c1N1C(=O)c2ccccc2NC(=O)C1C(=O)Nc1ccc2c(c1)OCCO2 (stereo not drawn),·,·,-1.9%,·,5.1,·
CN(C)c1oc(-c2ccco2)nc1C#N,25.0%,-4.3%,3.0%,4.8%[59 µM],0.8,-14.1%
CCc1ccc2c(CN(CC)Cc3nc4ccccc4c(=O)[nH]3)cc(=O)oc2c1,-17.1%,10.8%,?,3.55µM*,-8.2,-13.7%[11.4 µM]
Cc1ccc2nc(CCc3ccc(N)cc3)[nH]c2c1,-1.6%,?,0.0%,35.5µM*,-7.4,?
COCCn1c(C(=O)N2CCCC2)cc2c1C[C@H]1CN(C(=O)c3ccccc3)[C@@](Cc3ccc(F)cc3)(C(=O)OC)[C@@H]21,14.8%,?,-2.3%,?,1.1,-22.9%
COc1ccc(S(=O)(=O)NCc2ccncc2)cc1NC(=O)c1ccccc1,10.3%,-0.2%,-11.9%,-9.9%[0.501 µM],1.3,-9.7%
Cc1nc(-c2ccc(Cl)cc2)sc1CCNC(=O)C(=O)Nc1ccc2c(c1)OCCO2,20.1%[57 µM],-2.1%,·,21.9%[59 µM],·,-12.5%
COc1cccc(OC)c1NC(=O)CN(C)S(=O)(=O)c1ccc2c(c1)OCCO2,-21.3%,1.7%,-2.7%,-4.2%,5.3,-2.8%
C[C@H](CO)N1C[C@H](C)[C@@H](CN(C)S(=O)(=O)c2ccc(F)cc2)Oc2ccc(NC(=O)Cc3ccccc3)cc2C1=O,30.7%,·,-1.1%,·,1.1,-14.7%
CC(=O)NCCC(=O)Nc1cc(S(=O)(=O)Nc2ccc(Cl)cc2)ccc1N1CCCC1,-13.0%,-10.2%,26.7µM*,22.4µM*,-14.0,?
CC[C@H](C)[C@H]1CNC(=O)C(=O)N1CC1CCN(CCCc2ccc(OC)c(OC)c2)CC1,-3.7%,·,-21.1%,·,-4.4,79.4µM*
CCOc1ccc2nc(N(CCCN(C)C)C(=O)c3ccc4c(c3)CCCC4)sc2c1,-4.0%,?,-17.0%,44.7µM*,-0.1,?
CCCCN(C)c1c(C)nc2ccc(C(=O)N(CC)CCN(C)C)cn12,·,·,-3.7%,·,3.3,·
O=C(CSc1nc2ccsc2c(=O)n1CC1CCC(C(=O)O)CC1)c1ccc(Cl)cc1 (stereo not drawn),-19.1%,·,-14.6%,56.2µM*,11.1,79.4µM*
Cc1cc2c(cc1NC(=O)c1ccccc1Cl)n(C)c(=O)c(=O)n2C,-1.9%,-9.7%,·,13.5%[59 µM],·,-1.7%
CNC(=O)c1[nH]cnc1C(=O)Nc1cccc(OC)c1,16.3%,50.1µM*,-1.0%,?,-9.4,-25.8%
O=C(CSCc1ccc(F)cc1)Nc1ccc(F)cc1,51.2%,-2.4%,-13.5%,-7.8%,1.2,3.1%
Cc1ccc(N2CCN(C(=S)c3ccc(-c4ccccc4[N+](=O)[O-])o3)CC2)cc1,14.1µM*,10µM*,9.47µM*,7.08µM*,-3.4,31.6µM*
c1ccc(Oc2cccc(OCCCCN3CCCC3)c2)cc1,-28.4%,56.2µM*,-5.4%,?,0.5,35.5µM*
Clc1ccc(-c2nc3ccccn3c2Nc2ccc3c(c2)OCCO3)s1,?,13.9%,·,17.5%[59 µM],·,44.7µM*
